Reference: PubChem BioAssay AID1159580 (chemical genetic matrix, 2015)
The campaign covered roughly 5,500 compounds. About 2,000 (36%) were called active. About 18% were inconclusive and are not listed. Rule as the data show it: active = normalized growth mostly below about 0.91 (no sharp cut-off); inconclusive = no clear call, values can overlap the other calls; inactive = mostly above about 0.92. Some of the results follow.

Test: chemical genetic growth profiling, strain panel (AID 1159580);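 also: tested at 20 µM; growth read once vehicle control cultures reached saturation at 30 °C; 1 = growth at the plate median or of vehicle wells; lower values mean less growth of the strain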
Conditions: growth OD

Measured: normalized growth

CCC1(c2ccccc2)C(=O)NCNC1=O
inactive: S. cerevisiae deletion strains, locus YJR075W, strain HOC1, hits give low values 1.01 | S. cerevisiae deletion strains, locus YKL009W, strain mrt4, hits give low values 0.998 | S. cerevisiae deletion strains, locus YKL068W, hits give low values 0.997 | S. cerevisiae deletion strains, locus YKL085W, strain MDH1 (second series), hits give low values 0.996 | S. cerevisiae deletion strains, locus YKL085W, strain MDH1, hits give low values 0.996 | S. cerevisiae deletion strains, locus YKL160W, strain elf1, hits give low values 1.02 | S. cerevisiae deletion strains, locus YKL190W, strain CNB1, hits give low values 1.01 | S. cerevisiae deletion strains, locus YKR001C, strain vps1, hits give low values 0.995 | S. cerevisiae deletion strains, locus YKR026C, strain gcn3, hits give low values 0.978 | S. cerevisiae deletion strains, locus YKR091W, strain srl3, hits give low values 0.999 | S. cerevisiae deletion strains, locus YLL001W, strain dnm1, hits give low values 1.02 | S. cerevisiae deletion strains, locus YLL026W, hits give low values 1 | S. cerevisiae deletion strains, locus YLL041C, strain sdh2, hits give low values 1.01 | S. cerevisiae deletion strains, locus YLR027C, strain aat2, hits give low values 1.01 | S. cerevisiae deletion strains, locus YLR039C, strain RIC1, hits give low values 0.971 | S. cerevisiae deletion strains, locus YLR058C, strain SHM2, hits give low values 1.01 | S. cerevisiae deletion strains, locus YLR102C, strain apc9, hits give low values 0.996 | S. cerevisiae deletion strains, locus YLR113W, strain HOG1, hits give low values 0.993 | S. cerevisiae deletion strains, locus YLR221C, strain rsa3, hits give low values 1.01 | S. cerevisiae deletion strains, locus YLR258W, strain gsy2, hits give low values 1.01 | S. cerevisiae deletion strains, locus YLR262C, strain YPT6 (second series), hits give low values 1.03 | S. cerevisiae deletion strains, locus YLR262C, strain YPT6, hits give low values 0.995 | S. cerevisiae deletion strains, locus YLR268W, strain sec22, hits give low values 0.981 | S. cerevisiae deletion strains, locus YLR320W, strain mms22, hits give low values 1.02 | S. cerevisiae deletion strains, locus YLR330W, strain CHS5, hits give low values 1.01 | S. cerevisiae deletion strains, locus YLR342W, strain FKS1 (second series), hits give low values 1.01 | S. cerevisiae deletion strains, locus YLR342W, strain FKS1, hits give low values 1.03 | S. cerevisiae deletion strains, locus YLR357W, strain rsc2, hits give low values 1.02 | S. cerevisiae deletion strains, locus YLR370C, strain arc18, hits give low values 1.01 | S. cerevisiae deletion strains, locus YLR371W, strain rom2, hits give low values 1 | S. cerevisiae deletion strains, locus YLR384C, strain iki3, hits give low values 1.01 | S. cerevisiae deletion strains, locus YLR418C, strain cdc73, hits give low values 0.992 | S. cerevisiae deletion strains, locus YML016C, strain PPZ1, hits give low values 1 | S. cerevisiae deletion strains, locus YML032C, strain rad52, hits give low values 0.992 | S. cerevisiae deletion strains, locus YML120C, strain ndi1, hits give low values 1.01 | S. cerevisiae deletion strains, locus YML124C, strain tub3, hits give low values 0.995 | S. cerevisiae deletion strains, locus YMR058W, strain fet3, hits give low values 0.995 | S. cerevisiae deletion strains, locus YMR078C, strain ctf18, hits give low values 1 | S. cerevisiae deletion strains, locus YMR125W, strain sto1, hits give low values 0.979 | S. cerevisiae deletion strains, locus YMR129W, hits give low values 0.99 | S. cerevisiae deletion strains, locus YMR205C, strain PFK2, hits give low values 1.02 | S. cerevisiae deletion strains, locus YMR223W, strain ubp8, hits give low values 0.995 | S. cerevisiae deletion strains, locus YMR231W, strain pep5, hits give low values 1.01 | S. cerevisiae deletion strains, locus YMR263W, strain SAP30, hits give low values 0.982 | S. cerevisiae deletion strains, locus YMR307W, strain GAS1, hits give low values 0.998 | S. cerevisiae deletion strains, locus YNL067W, strain RPL9B, hits give low values 1.01 | S. cerevisiae deletion strains, locus YNL071W, strain lat1, hits give low values 1 | S. cerevisiae deletion strains, locus YNL128W, strain TEP1, hits give low values 1.02 | S. cerevisiae deletion strains, locus YNL153C, strain GIM3, hits give low values 1.13 | S. cerevisiae deletion strains, locus YNL175C, strain NOP13, hits give low values 0.997 | S. cerevisiae deletion strains, locus YNL183C, strain NPR1, hits give low values 0.975 | S. cerevisiae deletion strains, locus YNL197C, strain WHI3, hits give low values 0.976 | S. cerevisiae deletion strains, locus YNL209W, strain ssb2, hits give low values 1.01 | S. cerevisiae deletion strains, locus YNL224C, strain SQS1, hits give low values 1 | S. cerevisiae deletion strains, locus YNL233W, strain BNI4, hits give low values 1 | S. cerevisiae deletion strains, locus YNL248C, strain rpa49, hits give low values 1.01 | S. cerevisiae deletion strains, locus YNL250W, strain rad50, hits give low values 0.998 | S. cerevisiae deletion strains, locus YNL271C, strain bni1, hits give low values 0.993 | S. cerevisiae deletion strains, locus YNL298W, strain CLA4, hits give low values 1.01 | S. cerevisiae deletion strains, locus YNL307C, strain MCK1, hits give low values 0.995 | S. cerevisiae deletion strains, locus YNL322C, strain KRE1 (second series), hits give low values 1.01 | S. cerevisiae deletion strains, locus YNL322C, strain KRE1, hits give low values 1 | S. cerevisiae deletion strains, locus YNR049C, strain mso1, hits give low values 1 | S. cerevisiae deletion strains, locus YNR052C, strain pop2, hits give low values 0.998 | S. cerevisiae deletion strains, locus YOL006C, strain TOP1, hits give low values 0.989 | S. cerevisiae deletion strains, locus YOL012C, strain htz1 0.947 | S. cerevisiae deletion strains, locus YOL147C, strain pex11, hits give low values 0.988 | S. cerevisiae deletion strains, locus YOR001W, strain rrp6, hits give low values 0.981 | S. cerevisiae deletion strains, locus YOR061W, strain CKA2, hits give low values 1 | S. cerevisiae deletion strains, locus YOR069W, strain VPS5, hits give low values 1.01 | S. cerevisiae deletion strains, locus YOR070C, strain gyp1, hits give low values 1.01 | S. cerevisiae deletion strains, locus YOR080W, strain dia2, hits give low values 1.01 | S. cerevisiae deletion strains, locus YOR083W, strain WHI5 (second series), hits give low values 1 | S. cerevisiae deletion strains, locus YOR083W, strain WHI5, hits give low values 1.02 | S. cerevisiae deletion strains, locus YOR106W, strain vam3, hits give low values 1.01 | S. cerevisiae deletion strains, locus YOR136W, strain idh2, hits give low values 1 | S. cerevisiae deletion strains, locus YOR144C, strain elg1, hits give low values 0.992 | S. cerevisiae deletion strains, locus YOR184W, strain ser1, hits give low values 1.01 | S. cerevisiae deletion strains, locus YOR231W, strain MKK1, hits give low values 1 | S. cerevisiae deletion strains, locus YOR265W, strain rbl2, hits give low values 1 | S. cerevisiae deletion strains, locus YOR270C, strain vph1, hits give low values 1.02 | S. cerevisiae deletion strains, locus YOR290C, strain snf2, hits give low values 1.01 | S. cerevisiae deletion strains, locus YOR316C, strain cot1, hits give low values 0.996 | S. cerevisiae deletion strains, locus YPL051W, strain arl3, hits give low values 1.01 | S. cerevisiae deletion strains, locus YPL055C, strain LGE1, hits give low values 1.01 | S. cerevisiae deletion strains, locus YPL078C, strain atp4, hits give low values 0.994 | S. cerevisiae deletion strains, locus YPL106C, strain sse1, hits give low values 1.01 | S. cerevisiae deletion strains, locus YPL240C, strain hsp82, hits give low values 0.992 | S. cerevisiae deletion strains, locus YPL241C, strain CIN2, hits give low values 1.01 | S. cerevisiae deletion strains, locus YPL256C, strain CLN2, hits give low values 1 | S. cerevisiae deletion strains, locus YPR119W, strain clb2, hits give low values 0.996 | S. cerevisiae deletion strains, locus YPR141C, strain kar3, hits give low values 0.989 | S. cerevisiae deletion strains, locus YPR163C, strain tif3, hits give low values 0.994 | S. cerevisiae deletion strains, locus YPR167C, strain met16, hits give low values 0.995 | S. cerevisiae deletion strains, strain wtn01, hits give low values 0.991 | S. cerevisiae strains, strain wild type, hits give low values 1.01
